From PubChem BioAssay AID1211 (NMMLSC, 2008)
Activity calls are given as the source filed them. The rule behind the calls is not given here.

Target: Estrogen receptor (Homo sapiens) (UniProt P03372)
Assay: ERalpha ligand binders by competition, primary screen, cell-based, Cos7 ERalpha-GFP, flow cytometry (AID 1211);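 note: 0% = DMSO vehicle wells and 100% = no E2-Alexa633 signal left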
Conditions: fluorescent ligand competition, stronger effect = higher value

Estrogen receptor (Homo sapiens), sequence (P03372 whole entry, looked up): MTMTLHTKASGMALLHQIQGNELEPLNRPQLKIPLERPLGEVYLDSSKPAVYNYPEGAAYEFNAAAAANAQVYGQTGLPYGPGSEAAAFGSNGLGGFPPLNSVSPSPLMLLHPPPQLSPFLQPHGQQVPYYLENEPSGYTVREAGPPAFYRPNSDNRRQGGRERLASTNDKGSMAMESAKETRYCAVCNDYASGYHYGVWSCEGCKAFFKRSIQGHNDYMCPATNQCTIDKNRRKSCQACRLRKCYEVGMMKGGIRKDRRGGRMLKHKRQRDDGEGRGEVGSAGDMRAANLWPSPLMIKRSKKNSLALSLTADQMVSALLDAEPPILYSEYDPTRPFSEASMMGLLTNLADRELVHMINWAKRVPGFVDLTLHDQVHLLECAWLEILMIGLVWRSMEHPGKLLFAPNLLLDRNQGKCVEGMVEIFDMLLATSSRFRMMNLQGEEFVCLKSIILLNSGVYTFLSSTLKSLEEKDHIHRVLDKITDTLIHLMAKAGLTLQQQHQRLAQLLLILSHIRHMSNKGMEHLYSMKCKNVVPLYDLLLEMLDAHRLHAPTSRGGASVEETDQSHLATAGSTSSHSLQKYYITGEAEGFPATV

| SMILES | inhibition of ligand binding (at 10 µM) | inhibition of ligand binding (binding inhibition, at 0.1 µM) |
| --- | --- | --- |
| Cn1c(-c2ccc(N)cc2)nc2ccccc21 | 23% (inactive) | 15% |
| CCN(CC)c1ccc(-c2nn3c(-c4ccccc4OC)nnc3s2)cc1 | 40% (inactive) | 25% |
| C1CCC(c2nn3c(-c4n[nH]c5c4CCC5)nnc3s2)CC1 | 20% (inactive) | 5% |
| COc1ccccc1/C=c1\sc2nc(-c3ccco3)nn2c1=O | 40% (inactive) | 25% |
| COc1cc(C2Nc3c(F)cccc3C3C=CCC32)cc(Br)c1OC (stereo unspecified) | 10% (inactive) | 20% |
| Nc1nc(-c2ccc3c(c2)NC(=O)CO3)cs1 | 32% (inactive) | 12% |
| CCN(CC)CCCNC(=O)c1nn(-c2ccccc2OC)c(=O)c2ccccc12 | 39% (inactive) | 62% |
| CC1CCN(S(=O)(=O)c2ccc(NC(=O)Cc3cccs3)cc2)CC1 | 62% (inactive) | 56% |
| Oc1ccc(-c2nc(-c3ccc(O)c(O)c3)cs2)cc1 | 68% (active) | 39% |
| Cc1ccc2c(Cl)cc(Cl)c(OCC(=O)NCc3ccco3)c2n1 | 21% (inactive) | 18% |
| Nc1ccc2nc(-c3cccs3)[nH]c2c1 | 10% (inactive) | 49% |
| COc1cccc(-c2nnc(NC(=O)Cc3cccs3)s2)c1 | 52% (inactive) | 20% |
| O=S(=O)(Nc1ncnc2sc3c(c12)CCC3)c1ccc2ccccc2c1 | 28% (inactive) | 37% |
| COc1ccc2c(c1)c(=O)oc1cc3oc(C)c(C)c3cc12 | 3% (inactive) | 16% |
| COc1ccc(NC(=O)C(c2ccccc2)N(C)C(=O)c2ccc(=O)[nH]c2)cc1 (stereo unspecified) | 49% (active) | 86% |
| CCOc1cccc2cc(-c3cn4cc(C)ccc4n3)c(=O)oc12 | 52% (inactive) | 29% |
| CCOC(=O)Cc1cc(-c2ccc(O)cc2)nc2ccc3ccccc3c12 | 37% (inactive) | 15% |
| COc1nc(-c2ccc(Cl)cc2)ccc1-c1noc(-c2ccco2)n1 | 57% (inactive) | 14% |
| Cc1cccc2cc(C(c3nnnn3C(C)(C)C)N(Cc3ccco3)CC3CCCO3)c(=O)[nH]c12 (stereo unspecified) | 31% (inactive) | 7% |
| Nc1ccc2nc(-c3cc(Cl)c(N)c(Cl)c3)[nH]c2c1 | 18% (inactive) | 6% |
| Cc1ccc2nc(/C(C#N)=C\c3ccc(N4CCCCC4)c([N+](=O)[O-])c3)[nH]c2c1 | 55% (inactive) | 25% |

| SMILES | inhibition of ligand binding (at 10 µM) | inhibition of ligand binding (binding inhibition, at 0.1 µM) |
| --- | --- | --- |
| O=C(Nc1ccc(-c2nc3ccc(NC(=O)c4cccs4)cc3[nH]2)cc1)c1cccs1 | 39% (inactive) | 20% |
| CCN(CC)c1ccc2c(c1)oc(=O)c1c(Cl)cc(=O)oc12 | 23% (inactive) | 4% |
| O=c1[nH]cnc2c1sc1nc3c(c(-c4ccc(Cl)cc4)c12)CCC3 | 41% (inactive) | 9% |
| O=C(/C=C/c1ccc(O)cc1)c1ccc(O)cc1O | 62% (inactive) | 18% |
| O=C(c1cccc(F)c1)N1CCN(C(=O)c2cc3ncc(Br)cn3n2)CC1 | 35% (inactive) | 50% |
| Cc1cc(C)c(S(=O)(=O)/N=C2\C=CC(=O)C(Cl)=C2)c(C)c1 | 20% (inactive) | 7% |
| Cc1nn(-c2ccccc2)c(C)c1NC(=O)Cc1cccs1 | 11% (inactive) | 35% |
| Cc1cccc(N2CCN(C(=O)c3cc4c(=O)n(C)c5ccccc5c4n3C)CC2)c1C | 55% (inactive) | 11% |
| COc1cccc(NC(=O)CSc2nc3ccccc3c3nc4ccccc4n23)c1 | 51% (inactive) | 56% |
| COc1cc(C=C(c2nc3ccccc3s2)c2nc3ccccc3s2)ccc1O | 31% (inactive) | 35% |
| Cc1ccc(-c2nn(-c3ccccc3)cc2CSC(=N)N)cc1 | 26% (inactive) | 39% |
| Oc1ccc(/C=N/n2c(-c3ccco3)csc2=Nc2cccnc2)c(O)c1 | 49% (inactive) | 21% |
| Cc1ccc(C(=O)ONc2ccc(N=NC(=O)c3ccccc3O)cc2)cc1 | 39% (inactive) | 37% |
| Cc1occc1C(=O)NCc1cccc(CNC(=O)c2ccoc2C)c1 | 39% (inactive) | 26% |
| Cc1ccc2[nH]c(=O)c(-c3nc4ccccn4c3NCc3ccco3)cc2c1 | 23% (inactive) | 16% |
| Cc1ccc(C)c(SCC(=O)OCC(=O)c2ccco2)c1 | 0% (inactive) | 28% |
| O=C(N/N=C/c1cccc(Oc2ccc([N+](=O)[O-])cc2[N+](=O)[O-])c1)c1cncc(Br)c1 | 21% (inactive) | 63% |
| C[C@@H]1O[C@@H](Oc2c(-c3cc(O)c(O)c(O)c3)oc3cc(O)cc(O)c3c2=O)[C@H](O)[C@H](O)[C@H]1O | 52% (inactive) | 26% |
| Cc1cc(C(=O)O)ccc1-n1c(C)ccc1C | 43% (inactive) | 58% |
| C/C(N)=C(/C#N)C(=O)CSc1nnc(Nc2cccc(C)c2C)s1 | 32% (inactive) | 16% |
| CCc1ccc(-c2nn(-c3ccccc3)cc2CSC(=N)N)cc1 | 22% (inactive) | 45% |

| SMILES | inhibition of ligand binding (at 10 µM) | inhibition of ligand binding (binding inhibition, at 0.1 µM) |
| --- | --- | --- |
| CC(C)(C)c1nnc2sc(SC/C(O)=C(\C#N)c3nc4ccccc4[nH]3)nn2c1=O | 20% (inactive) | 8% |
| Cc1ccc(-c2nn3c(C)nnc3s2)cc1NC(=O)COc1ccc(Cl)cc1 | 38% (inactive) | 42% |
| COCCOC(=O)c1[nH]c2c(c1C)C(=O)CC(c1ccco1)C2 (stereo unspecified) | 2% (inactive) | 8% |
| O=C1c2ccccc2C(=O)N1CCCc1nc2ccccc2c(=O)n1CCCn1ccnc1 | 36% (inactive) | 23% |
| COc1ccc2c(c1OC)C(=O)N1N=C(c3ccc(O)cc3)CC21 (stereo unspecified) | 0% (inactive) | 30% |
| CCC(=O)Oc1ccc(/C(CC)=C(\CC)c2ccc(OC(=O)CC)cc2)cc1 | 77% (active) | 86% |
| COC(=O)c1[nH]c2ccc(C)cc2c1NC(=O)CN1CCCc2ccccc21 | 49% (inactive) | 9% |
| CCCCN(CCCC)S(=O)(=O)c1ccc(NC(=O)Cc2cccs2)cc1 | 61% (inactive) | 46% |
| Oc1ccccc1C1=Nc2ccccc2N=C(c2cccs2)C1 | 1% (inactive) | 54% |
| COC(=O)c1ccc(-c2n[nH]c(=O)c3ccccc23)cc1 | 0% (inactive) | 16% |
| Cc1csc2nc(CCNS(=O)(=O)c3ccc4c(c3)OCCO4)cn12 | 38% (active) | 77% |
| N=c1c(C(=O)NCc2ccc(F)cc2)cc2c(=O)n3ccccc3nc2n1Cc1cccnc1 | 44% (inactive) | 26% |
| COc1ccc(NC(=O)CN(c2ccccc2)S(=O)(=O)N(C)C)cc1OC | 16% (inactive) | 16% |
| O=C1CC(=O)N2N=C(c3ccc([N+](=O)[O-])cc3)SC2=N1 | 38% (inactive) | 8% |
| O=C(CSc1nnc(Nc2ccccc2F)s1)NCc1ccco1 | 3% (inactive) | 3% |
| CCOC(=O)c1sc(NC(=O)c2ccc3ncsc3c2)nc1C | 33% (inactive) | 36% |
| CCn1c2ccccc2c2cc(NC(=O)CSc3nnc(-c4ccc(OC)cc4)n3N)ccc21 | 53% (inactive) | 17% |
| Cc1oc2c(C)c(O)ccc2c(=O)c1-c1ccc2ccccc2n1 | 20% (active) | 70% |
| COc1ccc(-c2nnc(SCC(=O)/C(C#N)=C(\C)N)o2)cc1 | 40% (inactive) | 16% |
| NNc1nc2sc3c(c2c(=O)[nH]1)CCc1ccccc1-3 | 55% (inactive) | 28% |
| O=C(Cc1cccs1)Nc1ccc(S(=O)(=O)Nc2ncccn2)cc1 | 15% (active) | 87% |

| SMILES | inhibition of ligand binding (at 10 µM) | inhibition of ligand binding (binding inhibition, at 0.1 µM) |
| --- | --- | --- |
| COc1ccc(N2C(=O)c3ccccc3NC2c2ccc(OC)c(CSc3ccccn3)c2)cc1 (stereo unspecified) | 40% (inactive) | 19% |
| CSc1nc2c(c(=O)[nH]1)C(c1cccs1)C1=C(CCCC1=O)N2 (stereo unspecified) | 28% (inactive) | 30% |
| COc1ccc(OC)c(NC(=O)c2cc(-c3ccc(C)cc3O)n[nH]2)c1 | 40% (inactive) | 5% |
| Cc1nnc(SCC(=O)NC(=O)NCc2ccco2)n1Cc1ccccc1 | 8% (inactive) | 12% |
| COc1ccc(Cn2c(=O)[nH]c3cc(C(=O)NCc4ccc5c(c4)OCO5)ccc3c2=O)cc1 | 23% (inactive) | 53% |
| O=C(Cc1cccs1)Nc1ccc(-c2nnn(CC(=O)N3CCOCC3)n2)cc1 | 15% (inactive) | 55% |
| C/C=C/COC(=O)c1[nH]c2c(c1C)C(=O)CC(c1ccco1)C2 (stereo unspecified) | 29% (inactive) | 27% |
| Cc1cc(C)c(C(=O)COc2cccnc2[N+](=O)[O-])cc1C | 19% (inactive) | 30% |
| COc1ccc(-c2nn(-c3ccccc3)cc2/C=C2/SC(=S)N(Cc3ccco3)C2=O)c(C)c1 | 21% (active) | 67% |
| Cc1ccc(NC(=O)CN2C(=O)S/C(=C/c3ccc(-c4cc(C(=O)O)ccc4C)o3)C2=O)cc1C | 50% (inactive) | 39% |
| Oc1ccc(-c2cn3cc(C(F)(F)F)ccc3n2)cc1 | 29% (inactive) | 7% |
| COc1ccc(C2Nc3ccccc3C(=O)N2c2ccc(C)cc2)cc1COc1ccccn1 (stereo unspecified) | 27% (inactive) | 11% |
| Cc1cc(C(=O)Nc2sc3c(c2C#N)CCC3)no1 | 46% (active) | 66% |
| COc1cccc(-n2nnnc2SCC(=O)Nc2ccc(C(C)=O)cc2)c1 | 38% (inactive) | 45% |
| O=C(CSc1nnc(-c2ccc(OC(F)F)cc2)o1)NC(=O)NCc1ccco1 | 34% (inactive) | 26% |
| O=c1cc(CSc2nnc(-c3cccs3)n2Cc2ccccc2)nc2sc3ccccc3n12 | 49% (inactive) | 28% |
| C=CCn1c(=O)c(C#N)cc2c(=O)n3ccccc3nc21 | 38% (inactive) | 42% |
| O=c1cc(-c2ccc(O)c(O)c2)oc2c(C3O[C@H](CO)[C@@H](O)[C@H](O)[C@H]3O)c(O)cc(O)c12 (stereo partly specified) | 28% (inactive) | 27% |
| CCCC1Nc2ccc(C(=O)O)cc2C2C=CCC12 (stereo unspecified) | 22% (inactive) | 64% |
| COc1ccccc1-c1nnc2sc(-c3cnccn3)nn12 | 52% (inactive) | 3% |
